Screens as filed in PubChem.
HIF-2a block = HIF-2a reporter inhibitors, primary screen, luminescence, 786-0 RCC cells; 786-0 RCC cells HIF-2a reporter, luciferase luminescence, overnight; inhibition, % at 18.8 µM; 360,000 tested, 0.72% active; AID 624352, 2012;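 active = inhibition of the luminescence signal of 40% or more relative to plate controls, in a single-dose primary screen at 18.75 µM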
Shn3 inh set2 = reduction of Shn3 3'UTR firefly luciferase signal, primary screen, Schnurri-3 inhibitor project, cell-based, Clone20 osteoblasts, set 2 | Clone20 osteoblast Shn3 3'UTR firefly luciferase, 24 h | inhibition, % at 12.5 µM | 360,000 tested, 0.52% active;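 active = mean inhibition of at least 75% with every replicate also reaching 75%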;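 note: 0% = median of neutral control wells and 100% = pilot-screen positive control compound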
KKLEB cytotox = cytotoxicity in KKLEB CF airway cells, primary screen, cytotoxicity control for CF NF-kB inhibitor project, cell-based, uHTS, fluorescence assay plates. AID 602141, 2011. 360,000 tested, 0.36% active. activity change (cytotoxicity), % at 5 µM. KKLEB CF airway cells viability, ATPlite luminescence, overnight; stronger effect = lower value; cells stimulated with P. aeruginosa culture filtrate;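 active = corrected activity change at or below -50% at 5 µM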
CF NFkB block = inhibitors of PAF-induced NF-kB signaling, primary screen, cell-based, GFP fluorescence, uHTS; KKLEB NF-kB-GFP reporter, GFP fluorescence overnight; inhibition, % at 5 µM; 360,000 tested, 0.86% active; AID 588850, 2011;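 active = at least 50% inhibition at 5 µM, scaled per plate between neutral and stimulator controls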;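 note: PAF is a Pseudomonas aeruginosa culture filtrate used as stimulus; plate controls were PAF-stimulated DMSO wells for no effect and unstimulated DMSO wells for full effect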
Peg3 prom inh = Peg3 promoter-driven luciferase inhibitors, primary screen, cell-based, HeLa, luciferase luminescence; AID 588405, 2011; 360,000 tested, 1.7% active; HeLa PEG-Prom luciferase reporter, overnight; inhibition, % at 20 µM;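 active = inhibition of at least 50% at 20 µM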
* = called active by the depositor. This is a sample that favours compounds with a hit; in the whole collection about 2.6% have one here.

SMILES	HIF-2a block	Shn3 inh set2	KKLEB cytotox	CF NFkB block	Peg3 prom inh
COC(=O)c1ccc(/C=C2/SC(=S)N(CCCC(=O)Nc3ccc(O)cc3)C2=O)cc1	58*	-15	-8	28	84*
S=C(SSC(=S)N1CCOCC1)N1CCOCC1	1	90*	1	4	5
O=C(Nc1ccc2nc(-c3ccco3)c(-c3ccco3)nc2c1)NC1CC1	-48	-4	-10	4	-43
Cc1cc(CSc2ccccc2)ccc1NC(=O)c1ccc(Cl)c([N+](=O)[O-])c1	9	19	-15	25	64*
N#CCCN(Cc1cccnc1)C(=O)c1ccc(S(=O)(=O)N2CCOCC2)cc1	10	-4	1	10	1
Cc1cc(C(C#N)c2ccc(Cl)cc2)c(Cl)cc1NC(=O)c1cc(I)cc(I)c1O (stereo not drawn)	-24	4	-12	62*	44
O=C(CCS(=O)(=O)c1ccc(F)cc1)Nc1nccs1	-18	18	8	-9	-11
CC1CCCC(C)N1C(=O)COC(=O)c1ccc(Br)o1 (stereo not drawn)	6	-13	-10	-19	-27
COc1cccc(N2CCN(C(=O)CCCCCNc3nc(=S)[nH]c4ccccc34)CC2)c1	0	70	-21	4	63*
CCOC(=O)c1cc(NC(=O)c2ccc(Cl)cc2)c(=O)n2c1oc1ccc(Cl)cc12	1	-5	-58*	44	10
Nc1ccc(C23CC4CC(CC(CO)(C4)C2)C3)cc1	-2	-4	-3	-7	-36
Cc1ccc(-c2csc3nc4c5ccccc5c(NCCCN(C)C)nn4c(=O)c23)cc1	-8	25	-60*	11	109*
CC(=O)Nc1cccc(C(=O)OCc2csc(CC(=O)Nc3ccccc3C)n2)c1	-5	19	4	-20	-11
Cc1ccc(Cl)cc1NC(=O)C1C2CCC(O2)C1C(=O)O (stereo not drawn)	11	-12	4	-5	-4
Fc1cccc(-c2nnn3c2nc(Cl)c2ccccc23)c1	-208	-52	0	26	107*
CCCc1nc2oc3c(NCCN(C)C)ncnc3c2c2c1CCCC2	38	11	-24	16	68*
CC1=C(C(=O)N(C)C)CC(CC(=O)NC2CCCCC2)C(=O)N1CCCN1CCCC1=O (stereo not drawn)	10	-10	-1	13	60*
CCOC(=O)COc1ccccc1/C=C\[N+](=O)[O-]	92*	97*	-29	81*	110*
O=C1CSC(=Nc2cccc([N+](=O)[O-])c2)N1	11	-4	-3	0	-2
Oc1ccc2ccccc2c1N=Nc1ccccc1F	-121	-25	-1	-42	-90
CCn1c(/C=C/c2c(C)n(CC)c3ccccc23)nc2ccccc2c1=O	-2	0	-25	31	-5
COC(=O)c1sccc1NC(=O)CSc1nnnn1-c1ccccc1C	4	10	3	12	-10
Cc1c(CCC(=O)N[C@@H](CCCNC(N)=O)C(=O)O)c(=O)oc2cc3oc4c(c3cc12)CCCC4	67*	23	5	-1	-74
CC(C)(C)NC(=O)NC(=O)CN1CCN(c2cccc(Cl)c2)CC1	21	16	-2	12	20
COc1ccc(NS(=O)(=O)c2cccc(C(=O)NN=Cc3cc(Br)c(O)c(Br)c3)c2)cc1	9	5	-16	-4	4
SMILES	HIF-2a block	Shn3 inh set2	KKLEB cytotox	CF NFkB block	Peg3 prom inh
COc1cc(SC)ccc1C(=O)NCCCn1ccnc1	14	5	5	-6	16
O=c1[nH]c(O)c(/C=C2\C=Nc3ccc(Br)cc32)[nH]1	-12	13	3	-3	39
O=C(NCCOc1ccccc1)C1CCC(=O)N(CCCN2CCCC2=O)C1 (stereo not drawn)	-3	-6	19	3	7
CCOc1ccc(-c2cc(C(=O)N3CCN(c4ccccn4)CC3)c3ccccc3n2)cc1	-286	-34	-68*	2	-57
O=C(O)CCCCCN1C(=O)C(O)=C(C(=O)/C=C/c2ccccc2)C1c1cccc([N+](=O)[O-])c1 (stereo not drawn)	16	-3	2	11	1
C=CCN(c1ccccc1)S(=O)(=O)c1ccc(Cl)c(C(=O)OCC(=O)c2[nH]c(C)c(C(C)=O)c2C)c1	30	-3	6	11	8
O=C1OCCC1Sc1nnc(-c2ccc(Br)cc2)o1 (stereo not drawn)	47*	1	-9	3	28
